Results on 7 compounds are retold here after PubChem BioAssay (EPA / NIEHS).

Read-out in test [1]: Transforming growth factor beta 1 (TGFb1), TGFB1 (gene 7040)
The test can be described thus: BSK_KF3CT_TGFb1: BioMAP Diversity Plus: KF3CT Assay for Transforming growth factor beta 1 (TGFb1) Biomarker Activity (AID 2283072). Conditions: primary human keratinocytes with fibroblasts; actives raise or lower the signal. The essentials:
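Human keratinocyte plus foreskin fibroblast primary co-culture, dosed with chemical for 24 h. TGF-b1 quantified by ELISA. Activity fitted bidirectionally against DMSO negative control as baseline.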

Read-out in test [2]: C-C motif chemokine 2 (Homo sapiens) (UniProt P13500)
Nature of the test: BSK_KF3CT_MCP1: BioMAP Diversity Plus: KF3CT Assay for Monocyte Chemoattractant Protein 1 (MCP1/CCL2) Biomarker Activity (AID 2283073). Conditions: primary human keratinocytes with fibroblasts; actives raise or lower the signal. The essentials: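 Biomarker MCP-1 is measured by ELISA in primary human keratinocytes co-cultured with foreskin fibroblasts, 24 h after chemical treatment; DMSO serves as the negative control and activity baseline.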

Read-out in test [3]: Matrix Metallopeptidase 9 (MMP9), MMP9 (gene 4318)
The test can be described thus: BSK_KF3CT_MMP9: BioMAP Diversity Plus: KF3CT Assay for Matrix Metallopeptidase 9 (MMP9) Biomarker Activity (AID 2283074). Conditions: primary human keratinocytes with fibroblasts; actives raise or lower the signal. In outline:
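Human keratinocyte and foreskin fibroblast co-culture exposed to chemicals for 24 h; MMP9 biomarker measured by ELISA, bidirectional fitting relative to DMSO; cytotoxicity tracked by SRB total protein staining in parallel cultures.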

Read-out in test [4]: urokinase plasminogen activator (uPA), PLAU (gene 5328)
Nature of the test: BSK_KF3CT_uPA: BioMAP Diversity Plus: KF3CT Assay for urokinase plasminogen activator (uPA) Biomarker Activity (AID 2283075). Conditions: primary human keratinocytes with fibroblasts; actives raise or lower the signal. The essentials: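 Primary human keratinocyte/foreskin fibroblast co-culture exposed to chemical; uPA measured by ELISA at 24 h. Bidirectional fit versus DMSO, with parallel SRB total-protein staining for cytotoxicity.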

Read-out in test [5]: CD40, CD40 (gene 958)
The test can be described thus: BSK_LPS_CD40: BioMAP Diversity Plus: LPS Assay for CD40 Biomarker Activity (AID 2283076). Conditions: primary human HUVEC with PBMC; actives raise or lower the signal. In outline:
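Using a multiplexed primary human co-culture (umbilical vein endothelium plus PBMC), CD40 was read by ELISA 24 h after dosing, with cytotoxicity tracked by sulforhodamine B staining of parallel cultures and activity fitted bidirectionally versus DMSO.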

Read-out in test [6]: E-selectin (Homo sapiens) (UniProt P16581)
The test can be described thus: BSK_LPS_Eselectin: BioMAP Diversity Plus: LPS Assay for Eselectin Biomarker Activity (AID 2283077). Conditions: primary human HUVEC with PBMC; actives raise or lower the signal. In outline: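 Dose chemical onto LPS-driven HUVEC/PBMC co-culture; after 24 h, run ELISA for E-selectin; fit up- and down-going responses relative to DMSO control.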

Read-out in test [7]: Interleukin-8 (IL8), CXCL8 (gene 3576)
The test can be described thus: BSK_LPS_IL8: BioMAP Diversity Plus: LPS Assay for Interleukin-8 (IL8) Biomarker Activity (AID 2283078). Conditions: primary human HUVEC with PBMC; actives raise or lower the signal. The essentials:
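In this LPS system, chemical-treated human umbilical vein endothelium/PBMC co-cultures were harvested at 24 h for IL-8 ELISA.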

Test [8] can be described thus: BSK_LPS_SRB: Viability Assessment in the BioMAP Diversity Plus: LPS Assay (AID 2283079).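 Further: total protein by sulforhodamine B absorbance as a cytotoxicity measure; measured one day after compound addition; fitted in both directions against DMSO so loss or gain of signal counts.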 Conditions: primary human HUVEC with PBMC. In outline:
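Cytotoxicity endpoint in human endothelial–PBMC co-culture: 24 h exposure, then SRB (0.1%) staining, 560 nm read.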

Read-out in test [9]: Interleukin-1 alpha (IL1a), IL1A (gene 3552)
The test can be described thus: BSK_LPS_IL1a: BioMAP Diversity Plus: LPS Assay for Interleukin-1 alpha (IL1a) Biomarker Activity (AID 2283080). Conditions: primary human HUVEC with PBMC; actives raise or lower the signal. The essentials:
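Primary human HUVEC and PBMC co-culture stimulated with LPS is dosed and harvested at 24 h. Both increases and decreases in ELISA-measured IL-1a are scored relative to DMSO.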

Read-out in test [10]: Monocyte Chemoattractant Protein-1 (MCP1), CCL2 (gene 6347)
The test can be described thus: BSK_LPS_MCP1: BioMAP Diversity Plus: LPS Assay for Monocyte Chemoattractant Protein-1 (MCP1) Biomarker Activity (AID 2283081). Conditions: primary human HUVEC with PBMC; actives raise or lower the signal. The essentials:
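Values derive from bidirectional fitting against DMSO of ELISA-measured MCP-1 in a human primary endothelial and mononuclear cell co-culture, 24 h after chemical addition under LPS activation.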

Test [11] is described as follows: BSK_LPS_PGE2: BioMAP Diversity Plus: LPS Assay for Prostaglandin E2 (PGE2) Biomarker Activity (AID 2283082).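 On AC50: secreted prostaglandin E2 measured by ELISA in LPS-stimulated co-culture.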 Conditions: primary human HUVEC with PBMC; actives raise or lower the signal. The essentials:
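HUVEC plus PBMC co-culture stimulated with LPS; secreted PGE2 quantified by ELISA 24 h after chemical dosing. Activity fitted bidirectionally against DMSO as negative control and baseline; parallel SRB total-protein staining served as cytotoxicity check.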

Read-out in test [12]: Macrophage colony-stimulating factor (MCSF), CSF1 (gene 1435)
Nature of the test: BSK_LPS_MCSF: BioMAP Diversity Plus: LPS Assay for Macrophage colony-stimulating factor (MCSF) Biomarker Activity (AID 2283083). Conditions: primary human HUVEC with PBMC; actives raise or lower the signal. The essentials:
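Bidirectional fit versus DMSO of ELISA-measured M-CSF in co-cultured human umbilical vein endothelial cells and PBMC, sampled 24 h after dosing.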

Read-out in test [13]: Tissue Factor, F3 (gene 2152)
The test can be described thus: BSK_LPS_TissueFactor: BioMAP Diversity Plus: LPS Assay for Tissue Factor Biomarker Activity (AID 2283084). Conditions: primary human HUVEC with PBMC; actives raise or lower the signal. The essentials: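 Read-out: CD142 ELISA, 24 h. System: LPS-driven human endothelial/PBMC co-culture. Analysis: up- or down-signal fitted against DMSO.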

Read-out in test [14]: Tumor necrosis factor (Homo sapiens) (UniProt P01375)
Nature of the test: BSK_LPS_TNFa: BioMAP Diversity Plus: LPS Assay for Tumour Necrosis Factor alpha (TNFa) Biomarker Activity (AID 2283085). Conditions: primary human HUVEC with PBMC; actives raise or lower the signal. In outline:
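Human umbilical vein endothelial cells co-cultured with PBMC were exposed to test chemical and TNFa measured by ELISA 24 h after dosing. Bidirectional curve fitting was done relative to DMSO as negative control and baseline.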

Read-out in test [15]: Vascular cell adhesion molecule 1 (VCAM1), VCAM1 (gene 7412)
Nature of the test: BSK_LPS_VCAM1: BioMAP Diversity Plus: LPS Assay for Vascular cell adhesion molecule 1 (VCAM1) Biomarker Activity (AID 2283086). Conditions: primary human HUVEC with PBMC; actives raise or lower the signal. The essentials: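 Human umbilical vein endothelial cells co-cultured with peripheral blood mononuclear cells under LPS stimulation were exposed to test chemical for 24 h. VCAM-1 levels were then measured by ELISA, with bidirectional curve fitting relative to DMSO as negative control and baseline.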

Read-out in test [16]: CD38, CD38 (gene 952)
Nature of the test: BSK_SAg_CD38: BioMAP Diversity Plus: SAg Assay for CD38 Biomarker Activity (AID 2283087). Conditions: primary human HUVEC with PBMC; actives raise or lower the signal. In outline:
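Fluorescence ELISA of cell-surface CD38 served as the read-out, with either increase or decrease fitted against DMSO controls. Cells were a human umbilical vein endothelium plus PBMC co-culture under SEB/TSST-1 stimulation, measured 24 h after dosing.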

Read-out in test [17]: CD40, CD40 (gene 958)
Nature of the test: BSK_SAg_CD40: BioMAP Diversity Plus: SAg Assay for CD40 Biomarker Activity (AID 2283088). Conditions: primary human HUVEC with PBMC; actives raise or lower the signal. In outline: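 Endpoint derived by fitting increases or decreases versus DMSO controls. CD40 is detected by fluorescence ELISA in a human vascular co-culture of endothelium and PBMC at 24 h.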

Read-out in test [18]: CD69, CD69 (gene 969)
The test can be described thus: BSK_SAg_CD69: BioMAP Diversity Plus: SAg Assay for CD69 Biomarker Activity (AID 2283089).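 On AC50: cell surface CD69 protein quantified by ELISA with fluorescence detection.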 Conditions: primary human HUVEC with PBMC; actives raise or lower the signal. In outline:
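Endothelial/PBMC co-culture; chemical added; 24 h incubation; CD69 ELISA with fluorescence detection; bidirectional fit vs DMSO.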

Read-out in test [19]: Monocyte Chemoattractant Protein-1 (MCP1), CCL2 (gene 6347)
The test can be described thus: BSK_SAg_MCP1: BioMAP Diversity Plus: SAg Assay for Monocyte Chemoattractant Protein-1 (MCP1) Biomarker Activity (AID 2283090). Conditions: primary human HUVEC with PBMC; actives raise or lower the signal. In outline: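 MCP-1 levels in the endothelial–PBMC SAg co-culture were quantified by ELISA at 24 h post-dosing; both increases and decreases versus DMSO scored. Cytotoxicity monitored by SRB total protein in parallel cultures.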

Read-out in test [20]: E-selectin (Homo sapiens) (UniProt P16581)
The test can be described thus: BSK_SAg_Eselectin: BioMAP Diversity Plus: SAg Assay for Eselectin Biomarker Activity (AID 2283091). Conditions: primary human HUVEC with PBMC; actives raise or lower the signal. In outline:
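Endpoint values derive from bidirectional fitting relative to DMSO, using ELISA-measured E-selectin in a human vascular co-culture (umbilical vein endothelium plus PBMC) sampled 24 h after dosing.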

One may read the AC50 as the concentration giving half of the maximal activity seen.

Active and inactive are the calls of the source. How the source made its calls: active means hit-call score of the fitted dose curve at least 0.9, where 1 is the maximum; inactive means score below 0.9.

Chain of Tumor necrosis factor (Homo sapiens) (P01375 whole entry, looked up): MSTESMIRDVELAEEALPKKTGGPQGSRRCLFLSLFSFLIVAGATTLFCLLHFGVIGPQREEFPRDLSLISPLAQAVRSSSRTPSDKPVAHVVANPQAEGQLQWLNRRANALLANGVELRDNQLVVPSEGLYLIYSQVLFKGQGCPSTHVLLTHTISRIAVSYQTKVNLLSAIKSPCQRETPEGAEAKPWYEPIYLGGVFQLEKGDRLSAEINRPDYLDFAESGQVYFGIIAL
Chain of E-selectin (Homo sapiens) (P16581 whole entry, looked up): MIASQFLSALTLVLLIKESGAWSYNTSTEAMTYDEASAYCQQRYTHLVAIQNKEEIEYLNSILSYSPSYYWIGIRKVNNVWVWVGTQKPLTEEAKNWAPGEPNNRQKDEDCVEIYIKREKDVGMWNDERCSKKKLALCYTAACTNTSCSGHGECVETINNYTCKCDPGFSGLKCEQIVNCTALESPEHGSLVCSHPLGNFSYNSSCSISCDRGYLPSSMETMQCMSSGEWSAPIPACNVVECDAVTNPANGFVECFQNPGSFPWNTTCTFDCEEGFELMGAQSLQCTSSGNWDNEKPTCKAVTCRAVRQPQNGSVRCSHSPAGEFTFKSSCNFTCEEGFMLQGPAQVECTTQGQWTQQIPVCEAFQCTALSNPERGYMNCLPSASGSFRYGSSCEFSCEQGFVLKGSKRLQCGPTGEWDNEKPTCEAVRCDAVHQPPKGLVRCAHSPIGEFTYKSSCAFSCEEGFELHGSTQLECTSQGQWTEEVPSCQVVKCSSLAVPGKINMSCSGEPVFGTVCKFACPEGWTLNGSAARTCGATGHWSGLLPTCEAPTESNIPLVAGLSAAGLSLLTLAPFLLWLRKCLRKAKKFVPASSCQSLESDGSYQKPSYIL

`CCCCN(CCCC)CCCC`: the result in [1], in test [2], in [3], in test [4], in [5] and in [6] was inactive. Also, the outcome in [7], in [8], in test [9], in [10], in [11] and in [12] was inactive. In addition, the result in test [13], in test [14], in test [15], in test [16], in [17] and in test [18] was inactive. Further, the result in test [19] and in test [20] was inactive.
Turning to `CC(C)(C)c1cc(O)c(C(C)(C)C)cc1O`, the outcome in [1], in [2], in [3], in test [4], in test [5] and in [8] was inactive. The outcome in test [9], in test [10], in [13] and in [16] was inactive. The AC50 was 7.72 µM (active) in [6]; 1.39 µM (active) in test [7]; 9.44 µM (active) in test [11]; 8.05 µM (active) in test [15]; 11.7 µM (active) in test [17]; 5.55 µM (active) in [18]. The AC50 in test [20] was 7.31 µM (active).
With `Oc1ccc2c(c1)OC[C@@H](N1CCC(O)(c3ccc(F)cc3)CC1)[C@H]2O`, the outcome in [1], in test [2], in test [3], in test [4], in [5] and in test [6] was inactive. The outcome in test [7], in test [8], in test [9], in test [11], in test [12] and in test [13] was inactive. Further, the outcome in [14], in [15], in test [16], in [17], in test [18] and in test [19] was inactive. Also, the result in [20] was inactive.
As for `Cc1ccc2ncccc2c1`, the outcome in test [1], in test [2], in test [3], in test [4], in [5] and in [6] was inactive. In addition, the outcome in test [7], in test [8], in test [9], in test [10], in test [11] and in [12] was inactive. In addition, the result in test [13], in test [14], in test [15], in test [16], in [17] and in [18] was inactive. For the same compound, in test [20], the result was inactive.
As to `C[C@]12C=CC(=O)C=C1CC[C@@H]1[C@@H]2C(=O)C[C@@]2(C)[C@H]1CC[C@]2(O)C(=O)CO`, the outcome in test [1], in test [2], in [3], in test [4], in test [5] and in [6] was inactive. In addition, the outcome in [7], in test [8], in test [9], in [10], in [11] and in test [13] was inactive. Besides, the outcome in test [15], in [16], in test [17], in test [18] and in test [20] was inactive.
On to `Cc1cccc([N+](=O)[O-])c1C`, for which the result in test [1], in test [2], in [3], in test [4], in [5] and in test [6] was inactive. For the same compound, the result in test [7], in test [8], in test [9], in [10], in test [11] and in test [12] was inactive. The outcome in test [13], in test [14], in [15], in test [16], in test [17] and in [18] was inactive. For the same compound, the outcome in [19] and in test [20] was inactive.
Take `CC(=O)C(C)=CC1C(C)=CCCC1(C)C` (stereo not given): the outcome in [1], in test [2], in test [3], in test [4], in test [5] and in [6] was inactive. Moreover, the result in test [7], in [8], in test [9], in test [10], in [11] and in [13] was inactive. The outcome in test [15], in test [16], in [17], in test [18], in test [19] and in test [20] was inactive.
